Among all 310,000 compounds or so, about 14,000 (4.5%) showed an effect of 50% or more. The effect is printed as a negative number. Only a selection was taken, and strong results are over-represented in it overall.
The compounds below were run against human ether-à-go-go-related gene (hERG) potassium channel (human, UniProt Q12809) (assay: primary screen, population patch clamp on CHO cells stably expressing hERG; higher = less effect of the substance).
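Further: peak tail current of the secondary pulse compared with the same well before compound.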

Chain of human ether-à-go-go-related gene (hERG) potassium channel (Q12809 whole entry, looked up): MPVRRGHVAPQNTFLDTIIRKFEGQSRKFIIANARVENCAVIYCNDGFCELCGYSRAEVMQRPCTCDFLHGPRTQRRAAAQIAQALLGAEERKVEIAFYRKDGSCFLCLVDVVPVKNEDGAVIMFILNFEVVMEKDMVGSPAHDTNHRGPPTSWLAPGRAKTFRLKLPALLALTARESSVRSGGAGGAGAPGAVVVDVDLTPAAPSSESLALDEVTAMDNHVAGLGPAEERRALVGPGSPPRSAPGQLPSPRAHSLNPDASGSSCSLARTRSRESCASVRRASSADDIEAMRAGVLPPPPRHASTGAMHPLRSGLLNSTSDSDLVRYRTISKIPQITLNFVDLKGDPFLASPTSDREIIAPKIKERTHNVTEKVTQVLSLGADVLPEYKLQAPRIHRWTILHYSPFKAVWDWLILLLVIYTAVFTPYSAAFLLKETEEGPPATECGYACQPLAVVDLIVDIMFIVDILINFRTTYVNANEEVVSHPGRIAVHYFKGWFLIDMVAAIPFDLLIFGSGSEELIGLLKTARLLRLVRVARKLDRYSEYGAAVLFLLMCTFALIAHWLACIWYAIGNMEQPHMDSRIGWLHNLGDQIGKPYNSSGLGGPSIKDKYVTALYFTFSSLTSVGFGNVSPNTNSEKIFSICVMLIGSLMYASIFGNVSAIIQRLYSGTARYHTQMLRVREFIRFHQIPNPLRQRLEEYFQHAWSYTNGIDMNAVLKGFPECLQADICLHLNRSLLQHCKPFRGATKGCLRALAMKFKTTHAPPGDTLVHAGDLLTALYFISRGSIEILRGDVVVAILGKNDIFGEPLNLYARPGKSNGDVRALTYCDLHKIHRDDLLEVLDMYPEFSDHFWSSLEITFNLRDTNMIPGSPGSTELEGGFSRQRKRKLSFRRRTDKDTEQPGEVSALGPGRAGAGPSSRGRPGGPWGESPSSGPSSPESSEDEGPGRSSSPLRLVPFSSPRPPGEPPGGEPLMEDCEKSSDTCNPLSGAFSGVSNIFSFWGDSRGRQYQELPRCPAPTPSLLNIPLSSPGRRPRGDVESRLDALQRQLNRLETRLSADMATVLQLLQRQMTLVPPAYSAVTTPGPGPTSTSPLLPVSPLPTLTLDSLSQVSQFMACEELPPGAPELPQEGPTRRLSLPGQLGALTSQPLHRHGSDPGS

SMILES | hERG current change (%, negative = inhibition) at 10uM
CCOc1ccccc1-c1cc(C(=O)N/N=C/c2cccnc2)c2ccccc2n1 | -6.35%
CN(C)CCCN(C(=O)c1ccc(S(=O)(=O)N2CCc3ccccc32)cc1)c1nc2ccc(Cl)cc2s1.Cl | 10.5%
O=C(CN1C(=O)NC2(CCOc3ccccc32)C1=O)c1ccc(Cl)cc1 (stereo not drawn) | -43.5%
COc1ccc(CCN(Cc2cc3cc(C)ccc3[nH]c2=O)C(C)=O)cc1OC | -6.87%
O=C(CN1CCN(Cc2ccccc2)CC1)c1ccccc1 | 1.35%
Cc1ccc(C(=O)NCC(c2ccco2)N2CCc3ccccc3C2)cc1C (stereo not drawn) | -5.02%
O=c1c2ccccc2ncn1-c1ccc(Cl)c(Cl)c1 | -1.01%
Cc1ccc(S(=O)(=O)Nc2ccc3c(c2)nc(CN2CCCC2)n3C)cc1 | -46.5%
O=C(NC(c1ccccc1)C(Cl)(Cl)Cl)c1ccccc1 (stereo not drawn) | -11.3%
c1ccc(Nc2c3c(nc4ncnn24)CCC3)cc1 | -54.5%
Cl.Clc1ccc(CNCC2CCCO2)c(Cl)c1 (stereo not drawn) | -2.74%
CCn1cc(/C=C(\NC(=O)c2ccc(OC)c(OC)c2)C(=O)N2CCN(C)CC2)c2ccccc21 | -32.8%
Cn1ncc(Cl)c1C(=O)N1CCc2ccccc21 | -13.9%
Cc1ccc(NC(=O)/C(=C\c2ccc([N+](=O)[O-])cc2)NC(=O)c2ccccc2)cc1 | -38.6%
CCOc1ccc(N2CC(C(=O)N3CCc4ccccc4C3)CC2=O)cc1 (stereo not drawn) | -75%
COc1ccccc1N1CCN(C(=O)c2ccc([N+](=O)[O-])s2)CC1 | -54.5%
CC(=N)C1=C(O)CC(C)(C)CC1=O | 1.84%
COc1cc(O)c(C(CC(=O)N2CCCC(C)C2)c2ccc3c(c2)OCO3)c(OC)c1 (stereo not drawn) | -5.66%
COc1ccccc1NC(=O)c1cc2c(CO)cnc(C)c2oc1=Nc1ccc(OC)c(OC)c1 | 13.3%
COc1ccc(/C=C2/CCc3ccccc3C2=O)cc1CN1CCOCC1 | -59.6%
CN(C)CC(O)COC(c1ccc(Cl)cc1)c1ccc(Cl)cc1 (stereo not drawn) | -75.8%
O=C1NC(c2ccccc2)=C(c2ccc3ccccc3n2)C(c2ccccc2)N1 (stereo not drawn) | 6.13%
COc1cc(C(=O)OC(C)CN2C(C)CCCC2C)cc(OC)c1OC.Cl (stereo not drawn) | -50.2%

SMILES | hERG current change (%, negative = inhibition) at 10uM
COc1ccc(C(=O)N(C)Cc2cnn(Cc3ccccc3)c2)cc1S(=O)(=O)N1CCOCC1 | -27%
Clc1ccc2c(NCc3ccccn3)ccnc2c1 | -39.7%
Cc1cccc2sc(N(CCCN(C)C)C(=O)c3ccc(S(=O)(=O)N4CCc5ccccc5C4)cc3)nc12.Cl | 13.9%
CN1CCN(C(=O)c2ccc3c(c2)NC(=O)/C(=C/c2ccccc2)S3)CC1 | -16%
CCOc1ccc(CNC(=O)c2ccc(Sc3ccc(C)cc3)c(NC(C)=O)c2)cc1 | -4.85%
CSc1ccc(C(=O)C2CCCN(C(=O)c3ccc4c(c3)OCO4)C2)cc1 (stereo not drawn) | -34%
O=C(Nc1cc(Cl)cc(Cl)c1)C(NCCCO)c1ccccc1 (stereo not drawn) | 3.1%
Nc1nc(NCCCN2CCOCC2)nc(Nc2ccc(F)cc2)c1[N+](=O)[O-] | -58.6%
Cc1cccc(-c2noc(-c3ccno3)n2)c1 | -53%
CCN1CCN(c2cc(C)c3cc(NC(=S)NCCN(C)C)ccc3n2)CC1 | 3.21%
O=C(NCc1cccnc1)C1CCCN(S(=O)(=O)c2ccc(Br)cc2)C1 (stereo not drawn) | -41.6%
CCCCN1C(Nc2ccccc2)=NC[C@@H]1CC(C)C | -34.5%
CCC1Oc2ccc(C)cc2N(CC(=O)NCCCN2CCCCC2C)C1=O (stereo not drawn) | 3.15%
COc1ccc(C2=NC(=O)NC2c2ccc(OC)cc2)cc1 (stereo not drawn) | -29.4%
CCN(c1ccccc1)S(=O)(=O)c1ccc(Cl)c(C(=O)OCC(=O)c2[nH]c(C)c(C(C)=O)c2C)c1 | -22.6%
Cc1ccc(OCC(O)CN2CCN(c3ccccn3)CC2)c(C)c1.Cl (stereo not drawn) | -60.5%
CS(=O)(=O)NCCCCNc1ccc(C(F)(F)F)cc1[N+](=O)[O-] | -56.8%
Cc1ccc(NC(=O)N2CCN(C(=O)C3CCCO3)CC2)cc1 (stereo not drawn) | 9.64%
CCn1c(C)c(C(C)=O)c(N2CCN(c3cccc(Cl)c3)CC2)nc1=S | -27.6%
Cc1nn(Cc2ccc(Cl)cc2)c(Cl)c1/C=N/NC(=O)c1cccnc1 | -45.2%
COCCCNC(=O)c1c(N)n(-c2ccc(S(N)(=O)=O)cc2)c2nc3ccccc3nc12 | 0.473%
Cc1ccc2[nH]c(=O)c(CNS(=O)(=O)c3ccccc3)c(-c3ccccc3)c2c1 | 16.2%

— article PMC4336329 (PLoS ONE, 2015)
